{"source": "PubChem BioAssay (NCATS)", "note": "Results filed as inconclusive are left out. Activity calls are given as the source filed them. The call rests on the fitted dose curve; in most records, active means well fitted inhibition curve with a large enough effect; inconclusive means small, poorly fitted or top-dose-only effect; inactive means flat fitted curve, though single readings scatter.", "data": [{"system": "Zika virus NS2B-NS3 protease", "assay": "Primary screen GU AMC qHTS for Zika virus inhibitors (AID 1347154);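 further: 0% = no-inhibitor control and -100% = no-enzyme control; nearly all actives have a fitted effect of over 70% in size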", "conditions": "Zika NS2B-NS3 unlinked protease, AMC fluorogenic substrate; series mostly up to 54.1 µM; activity change, negative = inhibition: at the top concentration", "method_in_brief": "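Unlinked Zika NS2B hydrophilic domain–NS3 protease complex at 25 nM in 10 mM Tris-HCl pH 8.0, 0.01% Tween 20, with an AMC peptide substrate. Fluorescence change (340/450 nm) over 15 min at room temperature, normalized to controls, fitted to 4-parameter Hill.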", "values": [{"smiles": "CC(C)C[C@H](NC(=O)CNC(=O)[C@H](Cc1ccc(O)cc1)NC(=O)[C@H](CO)NC(=O)[C@H](Cc1c[nH]c2ccccc12)NC(=O)[C@H](Cc1cnc[nH]1)NC(=O)[C@@H]1CCC(=O)N1)C(=O)N[C@@H](CCCN=C(N)N)C(=O)N1CCC[C@H]1C(=O)NCC(N)=O", "note": "(stereo in doubt)", "activity change, negative = inhibition": "-2.21% (inactive)"}, {"smiles": "CC(C)(C)C1CCC(CC2=C(O)c3ccccc3C(=O)C2=O)CC1", "note": "(stereo not drawn)", "activity change, negative = inhibition": "-0.73% (inactive)"}, {"smiles": "O=C1CCCc2c(O)cccc21", "activity change, negative = inhibition": "3.23% (inactive)"}, {"smiles": "O=C1CC2(CCCC2)CC(=O)N1CCNCC1COc2ccccc2O1", "note": "(stereo not drawn)", "activity change, negative = inhibition": "-4.74% (inactive)"}, {"smiles": "OC[C@]1(O)OC[C@@H](O)[C@H](O)[C@@H]1O", "activity change, negative = inhibition": "-1.66% (inactive)"}, {"smiles": "CSCC[C@H](NC(=O)[C@H](Cc1c[nH]c2ccccc12)NC(=O)CCNC(=O)OC(C)(C)C)C(=O)N[C@@H](CC(=O)O)C(=O)N[C@@H](Cc1ccccc1)C(N)=O", "activity change, negative = inhibition": "1.66% (inactive)"}, {"smiles": "CC(C)(C)c1ccc(C(=O)CCCCl)cc1", "activity change, negative = inhibition": "3.41% (inactive)"}, {"smiles": "Cc1oc(-c2ccccc2)nc1CCC(=O)c1ccc(CC2SC(=O)NC2=O)cc1", "note": "(stereo not drawn)", "activity change, negative = inhibition": "-18.3% (inactive)"}, {"smiles": "CC(C)(C)C(O)/C=C/c1ccc2c(c1)OCO2", "note": "(stereo not drawn)", "activity change, negative = inhibition": "0.119% (inactive)"}, {"smiles": "COC(=O)/C=C(/C)N", "activity change, negative = inhibition": "5.77% (inactive)"}, {"smiles": "Cc1oc(=O)oc1COC(=O)[C@@H]1N2C(=O)[C@@H](NC(=O)[C@H](N)c3ccccc3)[C@H]2SC1(C)C", "activity change, negative = inhibition": "-5.76% (inactive)"}, {"smiles": "OCCOCCN1CCN(C(c2ccccc2)c2ccc(Cl)cc2)CC1", "note": "(stereo not drawn)", "activity change, negative = inhibition": "-10.9% (inactive)"}, {"smiles": "O=C(OCC(COC(=O)c1cccnc1)(COC(=O)c1cccnc1)COC(=O)c1cccnc1)c1cccnc1", "activity change, negative = inhibition": "-2.77% (inactive)"}, {"smiles": "COC(=O)c1cc(Cl)c(NC(C)=O)cc1OC", "activity change, negative = inhibition": "-7.83% (inactive)"}, {"smiles": "CC(=O)CC/C=C(\\C)CC/C=C(\\C)CC/C=C(\\C)CCC=C(C)C", "activity change, negative = inhibition": "-1.93% (inactive)"}, {"smiles": "CCc1cccc2c(CCO)c[nH]c12", "activity change, negative = inhibition": "2.38% (inactive)"}, {"smiles": "CCOC(=O)C(=O)c1csc(NC=O)n1", "activity change, negative = inhibition": "4.32% (inactive)"}, {"smiles": "O=C(O)C(=O)Nc1cccc(-c2nn[nH]n2)c1", "activity change, negative = inhibition": "0.257% (inactive)"}]}]}
